Compounds without any hit were thinned out: in the full panel of roughly 83,000, 20% have a hit.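 The endpoint reported here, percent growth, reads 100 for growth as untreated, 0 for no net growth and -100 for all cells dead.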 Values without a mark were called inactive. The source made the active and inactive calls. The calls were made as follows: active = growth percent below 10; inactive = the rest.
Test system: TK-10 renal
Assay: NCI-60 one-dose screen, 48 h (100 = growth as untreated, 0 = no growth, -100 = all killed)
Details: 10 µM unless noted

Row | SMILES | growth
1 | COc1ccc(C2SCC(=O)N2NC(=O)c2ccc(NC(=O)c3ccccn3)cc2)cc1OC (centres undefined) | 90.1%
2 | O=C(O)c1cn(C2CC2)c2cc(N3CCN(S(=O)(=O)c4ccc(Cl)c(Cl)c4)CC3)c(F)cc2c1=O | 33.2%
3 | COc1ccc(/C=C/C(=O)c2ccc(B(O)O)cc2)cc1O | 104%
4 | O=C(Nc1ccc(OCc2nnc(-c3ccc(Cl)cc3)o2)c(F)c1)Nc1ccc(Cl)c(Cl)c1 | 77.5%
5 | COc1cc(/C=C2\C=C(c3ccc(F)cc3)N(Cc3ccccc3)C2=O)cc(OC)c1OC | 90.3%
6 | Cc1cc(C)c(NC(=O)c2sc3nc4c(cc3c2N)CN(Cc2ccccc2)CC4)c(C)c1 | 67.6%
7 | COc1cccc(-c2nc3sccn3c2-c2ccnc(NCCCNS(=O)(=O)c3ccccc3)n2)c1 | 82%
8 | COc1cc(NCCN=C(N)NC(N)=NC(C)C)c2ncccc2c1 | 110%
9 | Cc1ccc(Nc2ncnc3c2sc2ncccc23)cc1 | 123%
10 | COc1cccc(/C=C2\SC(N3CCN(c4ccccn4)CC3)=NC2=O)c1 | 90.9%
11 | CCOC(=O)C1=C(CSC(=S)N(C2CCCCC2)C2CCCCC2)N(C)C(=O)NC1c1ccccc1 (centres undefined) | 74%
12 | CC(C)C[C@H](NC(=O)[C@@H](Cc1ccccc1)n1ccc(Nc2ccccc2)cc1=O)B(O)O | -0.144% (active)
13 | COc1cccc(-c2nc3sccn3c2-c2ccnc(NCCCNS(=O)(=O)c3ccc(F)cc3)n2)c1 | 66.2%
14 | O=S(=O)(NCCCNc1nccc(-c2c(-c3ccccc3)nc3sccn23)n1)c1ccc(F)cc1 | 72.7%
15 | Nc1c(C(=O)Nc2ccccc2)sc2nc3c(cc12)CCCCC3 | 21.6%
16 | CCNC(=O)CCCCC(=O)c1c(C)[nH]c(/C=C2\N=C(c3ccc[nH]3)C=C2OC)c1C | -61.6% (active)
17 | Cc1cc(Nc2nc(C(=O)Nc3ccccc3)nc3ccccc23)n[nH]1 | 58.8%
18 | CCCCCCCCCCCCCCCCC(Br)C(=O)O (centres undefined) | 116%
19 | COc1ccc(/C=C2\C(=O)N(C(=O)c3csc(NC(C)=O)n3)N=C2C)cc1 | 102%
20 | COc1ccc(-c2nc3sccn3c2-c2ccnc(NCCCNS(=O)(=O)c3ccc4ccccc4c3)n2)cc1 | 89.8%

Row | SMILES | growth
21 | CC[C@]1(O)C[C@@H]2CN(Cc3c([nH]c4ccccc34)[C@@](C(=O)OC)(c3cc4c(cc3OC)N(C)[C@H]3[C@@](O)(C(=O)OC)[C@H](OC(C)=O)[C@]5(CC)[C@@H]6C[C@@H]6CN6CC[C@]43[C@@H]65)C2)C1 | 55.7%
22 | CN=S(=O)(NC(=O)c1ccc(Cl)cc1Cl)c1ccc(Br)s1 (centres undefined) | 106%
23 | Cc1ccc(S(=O)(=O)NCCCNc2nccc(-c3c(-c4ccccc4)nc4sccn34)n2)cc1 | 85.8%
24 | COc1cc(OC)c(C(=O)/C=C/c2cccc(C#N)c2)c(OC)c1 | 24.8%
25 | COc1ccc(C2CC(c3cccs3)=NN2c2ccc(S(=O)(=O)NC(=O)Nc3ccc(C)cc3)cc2)cc1 (centres undefined) | 96.8%
26 | O=S(=O)(NCCNc1nccc(-c2c(-c3ccccc3)nc3sccn23)n1)c1ccc(O)cc1 | 62.2%
27 | CNC(=O)Cc1nc(-c2cccc(NS(=O)(=O)c3c(F)cccc3F)c2F)c(-c2ccnc(Nc3ccccc3)n2)s1 | 42.7%
28 | O=c1[nH]c2ccccc2cc1-c1nnc(Cc2ccccc2)o1 | 112%
29 | CCCCCCC[C@@H](O)CC(=O)N[C@H](CCCCN)C(=O)N[C@H](Cc1c[nH]c2ccccc12)C(=O)NC(CCCCN)C(=O)N[C@H](CC(C)C)C(=O)N[C@H](Cc1ccccc1)C(=O)N[C@H](CCCCN)C(=O)N[C@H](CCCCN)C(=O)N[C@H](CC(C)C)C(=O)N1CCCC1C(=O)N[C@H](CCCCN)C(=O)N[C@H](Cc1ccccc1)C(=O)N[C@H](CC(C)C)C(=O)N[C@H](Cc1c[nH]cn1)C(=O)N[C@H](CC(C)C)C(=O)N[C@H](C)C(=O)N[C@H](CCCCN)C(=O)N[C@H](CCCCN)C(=O)N[C@H](Cc1ccccc1)C(=O)O (some centres undefined) | -80.4% (active)
30 | Oc1ccc(Cl)cc1-c1cc(-c2ccc(Cl)cc2)n[nH]1 | 102%
31 | CN1C(=O)[C@H]2c3c1cccc3[C@@]13NC(=O)O[C@H]1[C@H](CCC3(C)C)C2(C)C | 87.2%
32 | Cc1cccc(-n2c(C)nc3ccc(NC(=O)NCCCl)cc3c2=O)c1 | 99.6%
33 | COc1c(NC[C@H]2OC(O)[C@H](O)[C@@H](O)[C@@H]2O)c(=O)c1=O (some centres undefined) | 97%
34 | COc1ccc(-c2nnc(COc3ccc(NS(=O)(=O)c4ccc(OC)cc4)cc3F)o2)cc1 | 80.9%
35 | CCCOC(=O)C1(O)CCCC1 | 98.8%
36 | Nc1c(C(=O)Nc2ccccc2)sc2nc3c(cc12)CN(Cc1ccccc1)CC3 | 53.9%
37 | COc1cc(OC)cc(-c2n[nH]nc2-c2ccc3c(c2)OCO3)c1 | 59.5%
38 | Cc1ccc(Oc2nc3ccccc3cc2-c2nnc(Cn3c(COc4ccccc4)nc4ccccc43)o2)cc1 | 77.1%
39 | COc1cc(C(=O)/C=C/c2cc(C(=O)c3cc(OC)c(OC)c(OC)c3)ccc2OC)ccc1N | 13.1%
